In the supplement of paper PMC11732987, “Enantioselective OTUD7B fragment discovery through chemoproteomics screening and high-throughput optimisation” (Communications Chemistry, 2025):

Assays:
Assay in all cases: log2 ratio of Biotin-Ahx-Ub-VS probe labelling (fragment/DMSO); higher = less target engagement (more negative = stronger competition), active = hit call of the paper (q ≤ 0.05, log2 ratio ≤ -1)
Details in all cases: compound concentration: 200 uM; treatment time: 3 h
[1] = compound: CC(C)CN(C1CC1)C(=O)CCl
Procedure, shortened: (§1)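 Labelled DUBs were enriched with NeutrAvidin, digested with LysC and trypsin, and run by diaPASEF LC-MS/MS. The labelling used Biotin-Ahx-Ub-VS at 0.5 µM final for 1 h on HEK293T lysate (495 µg per sample) previously treated in triplicate with fragment at 200 µM or vehicle for 3 h. Values are average log2 fragment/vehicle ratios by unpaired t-test on global-median-normalised Spectronaut quantities of proteins with ≥2 unique peptides.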

[2] = compound: CC(NC(=O)CCl)c1cccs1
Procedure, shortened: as §1

[3] = compound: CC1CCCCC1NC(=O)CCl
Procedure, shortened: as §1

[4] = compound: CC1CCCCN1C(=O)CCl
Procedure, shortened: as §1

[5] = compound: CC1CN(CC(C)O1)C(=O)CCl
Procedure, shortened: as §1

[6] = compound: CN(C1CCCCC1)C(=O)CCl
Procedure, shortened: as §1

[7] = compound: Cc1cc(NC(=O)CCl)no1
Procedure, shortened: as §1

[8] = compound: Cc1cccc(NC(=O)CCl)c1
Procedure, shortened: as §1

[9] = compound: Cc1nc(NC(=O)CCl)sc1C
Procedure, shortened: as §1

[10] = compound: Cc1nnc(NC(=O)CCl)s1
Procedure, shortened: as §1

[11] = compound: Cl.Cc1ncsc1CNC(=O)CCl
Procedure, shortened: as §1

[12] = compound: ClCC(=O)N1CCCCCCC1
Procedure, shortened: as §1

[13] = compound: ClCC(=O)NC1(CCCC1)C#N
Procedure, shortened: as §1

[14] = compound: ClCC(=O)NCC1CCC1
Procedure, shortened: as §1

[15] = compound: ClCC(=O)NCC1CCCO1
Procedure, shortened: as §1

[16] = compound: ClCC(=O)NCc1ccco1
Procedure, shortened: as §1

[17] = compound: ClCC(=O)Nc1cccc(Cl)c1
Procedure, shortened: as §1

[18] = compound: ClCC(=O)NC(C1CC1)C1CC1
Procedure, shortened: as §1

Measured: log2 ratio of Biotin-Ahx-Ub-VS probe labelling

USP39 (UniProt Q53GS9)
Chain of UniProt Q53GS9 (Q53GS9 whole entry): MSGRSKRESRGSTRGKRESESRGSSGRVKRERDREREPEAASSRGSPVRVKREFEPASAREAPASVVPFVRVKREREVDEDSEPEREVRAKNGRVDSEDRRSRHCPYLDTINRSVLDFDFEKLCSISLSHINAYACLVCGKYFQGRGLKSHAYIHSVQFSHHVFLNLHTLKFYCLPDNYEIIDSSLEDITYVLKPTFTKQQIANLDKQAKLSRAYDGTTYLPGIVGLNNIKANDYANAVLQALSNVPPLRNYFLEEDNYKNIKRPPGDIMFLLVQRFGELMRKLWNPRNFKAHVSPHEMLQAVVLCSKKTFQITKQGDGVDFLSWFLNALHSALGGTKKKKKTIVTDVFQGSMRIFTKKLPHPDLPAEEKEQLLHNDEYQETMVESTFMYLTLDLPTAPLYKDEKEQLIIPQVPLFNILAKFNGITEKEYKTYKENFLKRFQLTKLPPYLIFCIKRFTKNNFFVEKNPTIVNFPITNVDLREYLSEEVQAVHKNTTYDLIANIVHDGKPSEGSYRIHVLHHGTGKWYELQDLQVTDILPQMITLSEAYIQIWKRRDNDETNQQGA
inactive: [1] -0.169 | [2] -0.144 | [3] -0.231 | [4] -0.11 | [5] -0.122 | [6] 0.248 | [7] -0.329 | [8] -0.224 | [9] 0.121 | [10] -0.07 | [11] 0.28 | [12] 0.0652 | [13] -0.079 | [14] -0.0869 | [15] -0.101 | [16] -0.0526 | [17] 0.19

BAP1 (UniProt Q92560)
inactive: [1] 0.0148 | [4] -0.422 | [5] -0.661 | [6] -0.252 | [12] -0.0644 | [15] -0.549
active: [2] -2.33 | [3] -1.53 | [7] -2.59 | [8] -1.83 | [9] -1.05 | [10] -1.34 | [11] -2.85 | [13] -3.06 | [14] -1.81 | [16] -1.81 | [17] -2.97

OTUD6B (UniProt Q8N6M0)
Chain of UniProt Q8N6M0 (Q8N6M0 whole entry): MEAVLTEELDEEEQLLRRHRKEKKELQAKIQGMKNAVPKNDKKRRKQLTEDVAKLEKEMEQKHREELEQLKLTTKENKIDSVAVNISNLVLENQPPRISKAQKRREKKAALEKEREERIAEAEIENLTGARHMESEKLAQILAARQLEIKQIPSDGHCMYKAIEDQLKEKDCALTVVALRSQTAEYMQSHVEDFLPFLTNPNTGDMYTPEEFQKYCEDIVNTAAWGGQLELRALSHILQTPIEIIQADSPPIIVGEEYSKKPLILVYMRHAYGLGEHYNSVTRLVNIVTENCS
active: [17] -1.19
inactive: [1] 0.0114 | [2] -0.285 | [3] 0.0184 | [4] -0.269 | [5] -0.538 | [6] -0.0327 | [7] -0.167 | [8] -0.274 | [9] -0.338 | [10] -0.283 | [11] -0.0694 | [12] -0.286 | [18] -0.29 | [13] -0.29 | [14] -0.356 | [15] 0.00691 | [16] -0.225

USP36 (UniProt Q9P275)
Chain of UniProt Q9P275 (Q9P275 whole entry): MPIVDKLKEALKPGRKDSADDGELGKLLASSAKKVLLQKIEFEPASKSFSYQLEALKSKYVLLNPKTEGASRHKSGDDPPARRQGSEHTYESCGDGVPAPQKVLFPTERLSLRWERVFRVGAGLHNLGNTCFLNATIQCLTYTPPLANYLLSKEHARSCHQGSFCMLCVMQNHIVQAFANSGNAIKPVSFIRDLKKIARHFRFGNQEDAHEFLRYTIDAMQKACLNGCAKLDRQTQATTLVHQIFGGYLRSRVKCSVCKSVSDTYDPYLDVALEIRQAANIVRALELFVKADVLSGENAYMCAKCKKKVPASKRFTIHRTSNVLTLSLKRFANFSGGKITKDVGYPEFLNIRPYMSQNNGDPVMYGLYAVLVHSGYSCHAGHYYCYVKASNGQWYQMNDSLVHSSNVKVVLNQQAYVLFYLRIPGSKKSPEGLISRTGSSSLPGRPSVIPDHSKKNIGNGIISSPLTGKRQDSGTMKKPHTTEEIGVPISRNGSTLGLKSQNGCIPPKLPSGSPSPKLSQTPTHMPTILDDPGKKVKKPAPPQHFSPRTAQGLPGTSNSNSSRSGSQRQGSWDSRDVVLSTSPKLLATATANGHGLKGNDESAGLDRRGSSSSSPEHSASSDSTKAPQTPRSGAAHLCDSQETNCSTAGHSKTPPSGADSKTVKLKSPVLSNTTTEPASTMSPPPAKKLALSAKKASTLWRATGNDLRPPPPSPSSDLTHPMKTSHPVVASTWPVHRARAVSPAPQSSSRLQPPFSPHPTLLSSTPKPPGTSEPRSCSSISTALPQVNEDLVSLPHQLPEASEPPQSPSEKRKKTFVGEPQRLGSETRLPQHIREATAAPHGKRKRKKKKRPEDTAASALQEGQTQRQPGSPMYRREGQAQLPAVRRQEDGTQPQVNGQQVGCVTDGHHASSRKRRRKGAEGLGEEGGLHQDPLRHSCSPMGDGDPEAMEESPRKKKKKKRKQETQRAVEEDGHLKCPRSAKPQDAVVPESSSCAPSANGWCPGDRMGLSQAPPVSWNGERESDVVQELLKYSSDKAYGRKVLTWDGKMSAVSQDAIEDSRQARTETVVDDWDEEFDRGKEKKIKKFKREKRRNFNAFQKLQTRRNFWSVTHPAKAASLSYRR
inactive: [1] -0.165 | [2] 0.124 | [3] -0.354 | [4] -0.058 | [5] -0.116 | [6] -0.0255 | [7] -0.0892 | [8] -0.141 | [9] -0.166 | [10] -0.233 | [11] 0.171 | [12] -0.19 | [18] -0.148 | [13] -0.191 | [14] -0.134 | [15] -0.189 | [16] -0.185 | [17] -0.132

UCHL3 (UniProt P15374)
inactive: [1] 0.39 | [2] 0.116 | [3] 0.0229 | [4] 0.0176 | [5] 0.122 | [6] -0.0569 | [7] -0.129 | [8] -0.345 | [9] 0.56 | [10] 0.214 | [11] 0.504 | [12] 0.341 | [18] 0.117 | [13] -0.0242 | [14] 0.0333 | [15] 0.275 | [16] 0.103 | [17] -0.827

UCHL5 (UniProt Q9Y5K5)
Chain of UniProt Q9Y5K5 (Q9Y5K5 whole entry): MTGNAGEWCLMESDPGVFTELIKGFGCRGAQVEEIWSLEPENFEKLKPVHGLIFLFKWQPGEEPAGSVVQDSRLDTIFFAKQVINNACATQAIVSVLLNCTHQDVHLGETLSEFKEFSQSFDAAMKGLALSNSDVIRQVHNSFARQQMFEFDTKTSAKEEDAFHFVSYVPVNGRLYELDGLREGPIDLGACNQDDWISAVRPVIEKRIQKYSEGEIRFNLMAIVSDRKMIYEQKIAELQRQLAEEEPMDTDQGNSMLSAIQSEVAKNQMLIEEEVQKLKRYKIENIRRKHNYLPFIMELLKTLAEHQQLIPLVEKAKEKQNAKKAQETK
inactive: [1] -0.0257 | [2] -0.148 | [3] -0.168 | [4] -0.283 | [5] -0.314 | [6] -0.249 | [7] 0.0718 | [8] -0.0463 | [9] -0.292 | [10] -0.0414 | [11] -0.0581 | [12] -0.0659 | [18] -0.00772 | [13] -0.42 | [14] -0.292 | [15] -0.0635 | [16] -0.29
active: [17] -1.02

USP4 (UniProt Q13107)
Chain of UniProt Q13107 (Q13107 whole entry): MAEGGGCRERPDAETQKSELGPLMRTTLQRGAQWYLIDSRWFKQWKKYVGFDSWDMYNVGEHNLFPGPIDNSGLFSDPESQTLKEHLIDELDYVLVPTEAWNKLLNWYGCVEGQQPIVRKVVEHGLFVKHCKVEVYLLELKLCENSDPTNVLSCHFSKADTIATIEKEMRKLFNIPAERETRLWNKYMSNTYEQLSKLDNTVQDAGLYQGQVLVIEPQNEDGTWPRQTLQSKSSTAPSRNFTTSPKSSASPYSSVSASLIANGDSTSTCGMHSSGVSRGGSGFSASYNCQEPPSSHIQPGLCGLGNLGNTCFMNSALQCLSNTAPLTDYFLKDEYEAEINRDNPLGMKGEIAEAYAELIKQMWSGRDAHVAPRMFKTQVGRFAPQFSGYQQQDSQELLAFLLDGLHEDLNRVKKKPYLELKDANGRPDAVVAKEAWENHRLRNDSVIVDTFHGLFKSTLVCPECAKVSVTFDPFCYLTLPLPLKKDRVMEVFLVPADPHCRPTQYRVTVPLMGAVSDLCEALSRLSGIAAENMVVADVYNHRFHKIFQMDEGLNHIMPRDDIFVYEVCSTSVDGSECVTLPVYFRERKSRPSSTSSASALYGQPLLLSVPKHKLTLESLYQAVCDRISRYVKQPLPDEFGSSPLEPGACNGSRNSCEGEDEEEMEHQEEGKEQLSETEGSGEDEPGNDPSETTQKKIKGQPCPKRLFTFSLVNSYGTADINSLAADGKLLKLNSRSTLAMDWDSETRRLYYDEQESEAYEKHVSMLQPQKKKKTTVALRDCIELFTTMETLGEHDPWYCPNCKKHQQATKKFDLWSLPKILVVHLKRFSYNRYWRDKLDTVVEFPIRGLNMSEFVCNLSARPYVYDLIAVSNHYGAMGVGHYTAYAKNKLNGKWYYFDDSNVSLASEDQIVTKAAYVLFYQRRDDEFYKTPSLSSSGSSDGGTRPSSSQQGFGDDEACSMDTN
inactive: [1] 0.153 | [2] 0.162 | [3] -0.162 | [4] -0.204 | [5] -0.321 | [6] -0.349 | [7] -0.155 | [8] -0.256 | [9] 0.0368 | [10] -0.309 | [11] -0.0374 | [12] -0.0039 | [13] -0.169 | [14] 0.0544 | [15] 0.132 | [16] -0.0646 | [17] -0.558

USP19 (UniProt O94966)
inactive: [1] 0.00416 | [2] -0.0254 | [3] -0.108 | [4] -0.341 | [5] -0.267 | [6] -0.381 | [7] -0.558 | [8] -0.285 | [9] -0.171 | [10] -0.607 | [11] 0.00124 | [12] -0.175 | [13] -0.0817 | [14] 0.0408 | [15] 0.0949 | [16] -0.207 | [17] -0.681

USP28 (UniProt Q96RU2)
Chain of UniProt Q96RU2 (Q96RU2 whole entry): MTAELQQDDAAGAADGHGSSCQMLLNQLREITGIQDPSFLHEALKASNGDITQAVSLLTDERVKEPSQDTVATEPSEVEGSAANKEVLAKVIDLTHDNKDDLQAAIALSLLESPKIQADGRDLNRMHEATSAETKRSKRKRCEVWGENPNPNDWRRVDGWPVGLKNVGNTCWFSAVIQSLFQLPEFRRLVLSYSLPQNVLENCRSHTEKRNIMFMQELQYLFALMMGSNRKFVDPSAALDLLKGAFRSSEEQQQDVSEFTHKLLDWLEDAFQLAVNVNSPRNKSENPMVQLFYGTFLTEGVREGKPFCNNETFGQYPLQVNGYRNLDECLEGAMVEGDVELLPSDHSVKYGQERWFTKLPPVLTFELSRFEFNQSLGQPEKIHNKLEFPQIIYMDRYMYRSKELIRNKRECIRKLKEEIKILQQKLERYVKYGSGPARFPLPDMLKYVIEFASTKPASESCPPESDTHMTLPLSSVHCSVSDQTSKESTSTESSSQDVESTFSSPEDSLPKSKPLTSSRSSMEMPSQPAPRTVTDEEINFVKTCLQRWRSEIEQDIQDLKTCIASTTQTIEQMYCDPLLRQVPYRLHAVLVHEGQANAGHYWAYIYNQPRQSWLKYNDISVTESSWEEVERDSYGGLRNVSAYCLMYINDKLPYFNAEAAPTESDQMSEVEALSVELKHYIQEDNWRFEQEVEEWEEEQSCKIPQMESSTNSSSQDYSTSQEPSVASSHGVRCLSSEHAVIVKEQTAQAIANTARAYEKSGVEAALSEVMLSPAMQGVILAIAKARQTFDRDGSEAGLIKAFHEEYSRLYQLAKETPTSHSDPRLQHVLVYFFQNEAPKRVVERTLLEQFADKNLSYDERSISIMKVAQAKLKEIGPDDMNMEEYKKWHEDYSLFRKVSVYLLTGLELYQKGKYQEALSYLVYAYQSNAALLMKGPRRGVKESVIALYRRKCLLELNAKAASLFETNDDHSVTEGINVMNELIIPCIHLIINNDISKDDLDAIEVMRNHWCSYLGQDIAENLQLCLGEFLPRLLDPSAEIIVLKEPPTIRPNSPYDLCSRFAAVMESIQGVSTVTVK
inactive: [1] -0.207 | [2] -0.568 | [3] -0.669 | [4] -0.421 | [5] -0.575 | [6] -0.419 | [7] -0.987 | [8] -0.664 | [9] -0.857 | [10] -0.957 | [11] -0.256 | [12] -0.28 | [13] -0.611 | [14] -0.427 | [15] -0.11 | [16] -0.47
active: [17] -1.44

FAM105A (UniProt Q9NUU6)
inactive: [1] 0.277 | [2] 0.257 | [3] 0.116 | [4] 0.0605 | [5] 0.177 | [6] 0.232 | [7] -0.696 | [8] 0.176 | [9] 0.144 | [10] 0.133 | [11] -0.00706 | [12] -0.0484 | [13] 0.105 | [14] 0.185 | [15] -0.0373 | [16] 0.0935 | [17] 0.0436

EIF3H (UniProt O15372)
Chain of UniProt O15372 (O15372 whole entry): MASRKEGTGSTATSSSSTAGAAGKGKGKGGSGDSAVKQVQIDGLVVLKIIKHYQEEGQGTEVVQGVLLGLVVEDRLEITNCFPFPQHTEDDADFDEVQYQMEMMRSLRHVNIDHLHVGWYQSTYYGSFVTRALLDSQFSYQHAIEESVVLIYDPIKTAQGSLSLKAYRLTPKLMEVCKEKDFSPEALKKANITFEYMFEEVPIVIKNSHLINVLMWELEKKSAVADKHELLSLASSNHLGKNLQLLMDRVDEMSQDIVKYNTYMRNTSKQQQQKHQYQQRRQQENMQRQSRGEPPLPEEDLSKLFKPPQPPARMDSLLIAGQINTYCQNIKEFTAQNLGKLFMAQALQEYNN
inactive: [1] -0.185 | [2] 0.239 | [3] -0.385 | [4] -0.0794 | [5] -0.144 | [6] 0.0605 | [7] 0.0219 | [8] 0.0847 | [9] 0.0871 | [10] 0.0591 | [11] 0.337 | [12] 0.342 | [13] -0.198 | [14] -0.00227 | [15] 0.038 | [16] 0.206 | [17] 0.176

COPS5 (UniProt Q92905)
inactive: [1] -0.228 | [2] 0.105 | [3] -0.102 | [4] -0.0488 | [5] -0.0269 | [6] 0.0396 | [7] -0.141 | [8] -0.303 | [9] -0.00505 | [10] -0.0303 | [11] 0.0391 | [12] 0.0347 | [13] 0.203 | [14] 0.0382 | [15] 0.0301 | [16] 0.0105 | [17] 0.27

PSMD7 (UniProt P51665)
Chain of UniProt P51665 (P51665 whole entry): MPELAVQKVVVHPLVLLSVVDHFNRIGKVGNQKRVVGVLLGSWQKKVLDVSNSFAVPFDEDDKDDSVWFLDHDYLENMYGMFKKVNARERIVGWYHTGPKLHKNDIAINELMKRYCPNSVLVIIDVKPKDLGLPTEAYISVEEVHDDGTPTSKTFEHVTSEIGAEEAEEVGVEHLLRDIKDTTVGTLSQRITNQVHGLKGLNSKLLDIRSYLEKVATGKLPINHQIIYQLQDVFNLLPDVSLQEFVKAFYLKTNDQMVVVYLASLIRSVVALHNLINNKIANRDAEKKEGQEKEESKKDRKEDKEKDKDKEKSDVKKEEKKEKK
inactive: [1] -0.0028 | [2] -0.0716 | [3] 0.132 | [4] -0.25 | [5] -0.394 | [6] -0.133 | [7] -0.0871 | [8] -0.0249 | [9] 0.0653 | [10] -0.0837 | [11] -0.291 | [12] -0.184 | [13] -0.279 | [14] -0.286 | [15] 0.0364 | [16] -0.47 | [17] -0.124

UniProt Q9P2H5
inactive: [1] -0.166 | [2] -0.204 | [3] 0.0516 | [4] -0.0828 | [5] -0.259 | [6] -0.335 | [7] 0.0945 | [8] -0.217 | [9] -0.0782 | [10] -0.183 | [11] -0.0813 | [12] -0.0714 | [13] -0.237 | [14] -0.322 | [15] -0.138 | [16] -0.105 | [17] -0.631

USP7 (UniProt Q93009)
inactive: [1] -0.278 | [2] -0.0253 | [3] -0.0899 | [4] -0.604 | [5] -0.322 | [6] -0.42 | [7] -0.32 | [8] -0.48 | [9] -0.237 | [10] -0.376 | [11] 0.00818 | [12] -0.609 | [13] -0.186 | [14] -0.0702 | [15] -0.207 | [16] -0.0794 | [17] -0.98

EIF3F (UniProt O00303)
inactive: [1] -0.0929 | [2] -0.197 | [3] -0.16 | [4] -0.0889 | [5] -0.424 | [6] -0.158 | [7] -0.0386 | [8] -0.0785 | [9] 0.0404 | [10] -0.0892 | [11] -0.495 | [12] -0.124 | [13] -0.132 | [14] -0.235 | [15] 0.0109 | [16] 0.0785 | [17] -0.0247

UCHL1 (UniProt P09936)
active: [1] -1.13 | [2] -1.4 | [3] -1.18 | [4] -1.34 | [5] -1.75 | [6] -1.52 | [7] -1.21 | [8] -1.8 | [9] -1.21 | [10] -1.48 | [12] -1.43 | [13] -2.07 | [14] -1.66 | [15] -1.22 | [16] -1.39 | [17] -2.02
inactive: [11] -0.693

USP22 (UniProt Q9UPT9)
inactive: [1] 0.0555 | [2] 0.184 | [3] -0.0563 | [4] 0.000369 | [5] 0.0274 | [6] 0.0658 | [7] -0.433 | [8] -0.357 | [9] -0.117 | [10] 0.0632 | [11] 0.00275 | [12] -0.145 | [13] 0.0376 | [14] 0.219 | [15] -0.0487 | [16] 0.0686 | [17] -0.655
